Experimental findings from PubChem BioAssay are described below.

Active and inactive are the calls of the source.

Test [1] can be described thus: binders of probe aFSTL3 on microarray, primary screen, stem cell growth factor project, biochemical, small-molecule microarray, fluorescence 635/667 (AID 1064).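 Also: measures binding of the biotinylated anti-FSTL3 antibody to printed compounds.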 As to conditions: higher = more signal.
Test [2] is described as follows: binders from COS7 lysate, DM2A8 probe, primary screen, torsin A project, cell lysate, small-molecule microarray, fluorescence 635/667 (AID 1065). As to conditions: higher = more signal, COS7 lysate expressing mutant human TOR1A.
Test [3] can be described thus: binders of probe aFGF2 on microarray, primary screen, stem cell growth factor project, biochemical, small-molecule microarray, fluorescence 635/667 (AID 1067).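 Also: measures binding of biotinylated aFGF2 protein to printed compounds on slides; z-score merges feature fluorescence and signal-to-noise across triplicate slides.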 Particulars: higher = more signal.
Test [4] can be described thus: binders of probe aFGF10 on microarray, primary screen, stem cell growth factor project, biochemical, small-molecule microarray, fluorescence 635/667 (AID 1071).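 Also: score merges 667 nm spot intensity and signal to noise from triplicate slides.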 Particulars: higher = more signal.
Test [5] has as its target Neurogenic locus notch homolog protein 2 (Homo sapiens) (UniProt Q04721). Put plainly: Notch2 binders on small-molecule microarrays, primary screen, biochemical, small-molecule microarray, 635 nm fluorescence, stem cell growth factors (AID 1073). Particulars: Notch2 binding, higher = more signal.
The target in test [6] is Pro-neuregulin-1, membrane-bound isoform (Homo sapiens) (UniProt Q02297). In words: NRG1 binders on small-molecule microarrays, primary screen, psychiatric disease protein project, biochemical, small-molecule microarray, fluorescence 635/667 (AID 1075).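 Also: score combines 667 nm spot fluorescence with signal to noise.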 As to conditions: NRG1 binding, 635 nm fluorescence, higher = more signal.
Sequence of Pro-neuregulin-1, membrane-bound isoform (Homo sapiens) (Q02297 whole entry, looked up, the tested form may be a part, canonical isoform): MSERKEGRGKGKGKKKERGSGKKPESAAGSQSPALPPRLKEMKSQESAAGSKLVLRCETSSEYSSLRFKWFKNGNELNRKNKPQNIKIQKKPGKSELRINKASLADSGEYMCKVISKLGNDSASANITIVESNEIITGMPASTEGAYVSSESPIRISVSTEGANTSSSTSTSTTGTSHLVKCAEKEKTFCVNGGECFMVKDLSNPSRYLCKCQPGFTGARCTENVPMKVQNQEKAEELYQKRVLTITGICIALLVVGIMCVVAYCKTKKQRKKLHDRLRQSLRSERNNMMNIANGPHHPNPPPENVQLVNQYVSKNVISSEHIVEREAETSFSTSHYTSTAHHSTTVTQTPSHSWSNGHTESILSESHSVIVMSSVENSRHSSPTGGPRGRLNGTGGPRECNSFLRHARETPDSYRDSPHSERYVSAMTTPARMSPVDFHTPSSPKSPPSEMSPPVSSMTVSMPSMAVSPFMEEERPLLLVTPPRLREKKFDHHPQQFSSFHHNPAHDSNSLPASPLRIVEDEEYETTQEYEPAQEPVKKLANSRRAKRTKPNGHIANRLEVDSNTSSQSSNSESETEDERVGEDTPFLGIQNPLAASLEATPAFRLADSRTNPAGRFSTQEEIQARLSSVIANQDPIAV
For test [7], the system named is Neuregulin-1 EGF-like domain. In words: binders of neuregulin-1 EGF-like domain, primary screen, biochemical, small-molecule microarray, 635 nm fluorescence (AID 1081).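 Also: binding of the protein to compounds printed on small-molecule microarray slides.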 As to conditions: small-molecule microarray binding, higher = more signal.
Test [8] in a line: FRG1 promoter luciferase signal modulators, primary screen, FRG1 inhibition for FSHD, cell-based, C2C12 myotubes, firefly/Renilla luciferase, luminescence (AID 1084). As to conditions: higher = more signal, called active from +8 up or from −8 down.
A short description of test [9]: binders of probe aFST on microarray, primary screen, stem cell growth factor project, biochemical, small-molecule microarray, fluorescence 635/667 (AID 1086).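 Also: score merges 667 nm fluorescence with signal-to-noise of each printed compound spot.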 Particulars: higher = more signal.
Test [10] is described as follows: binders of probe aHhip on microarray, primary screen, stem cell growth factor project, biochemical, small-molecule microarray, fluorescence 635/667 (AID 1087).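 Also: score merges spot fluorescence at 667nm with spot signal to noise ratio.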 Particulars: higher = more signal.

Sequence of Neurogenic locus notch homolog protein 2 (Homo sapiens) (Q04721 whole entry, looked up, canonical isoform): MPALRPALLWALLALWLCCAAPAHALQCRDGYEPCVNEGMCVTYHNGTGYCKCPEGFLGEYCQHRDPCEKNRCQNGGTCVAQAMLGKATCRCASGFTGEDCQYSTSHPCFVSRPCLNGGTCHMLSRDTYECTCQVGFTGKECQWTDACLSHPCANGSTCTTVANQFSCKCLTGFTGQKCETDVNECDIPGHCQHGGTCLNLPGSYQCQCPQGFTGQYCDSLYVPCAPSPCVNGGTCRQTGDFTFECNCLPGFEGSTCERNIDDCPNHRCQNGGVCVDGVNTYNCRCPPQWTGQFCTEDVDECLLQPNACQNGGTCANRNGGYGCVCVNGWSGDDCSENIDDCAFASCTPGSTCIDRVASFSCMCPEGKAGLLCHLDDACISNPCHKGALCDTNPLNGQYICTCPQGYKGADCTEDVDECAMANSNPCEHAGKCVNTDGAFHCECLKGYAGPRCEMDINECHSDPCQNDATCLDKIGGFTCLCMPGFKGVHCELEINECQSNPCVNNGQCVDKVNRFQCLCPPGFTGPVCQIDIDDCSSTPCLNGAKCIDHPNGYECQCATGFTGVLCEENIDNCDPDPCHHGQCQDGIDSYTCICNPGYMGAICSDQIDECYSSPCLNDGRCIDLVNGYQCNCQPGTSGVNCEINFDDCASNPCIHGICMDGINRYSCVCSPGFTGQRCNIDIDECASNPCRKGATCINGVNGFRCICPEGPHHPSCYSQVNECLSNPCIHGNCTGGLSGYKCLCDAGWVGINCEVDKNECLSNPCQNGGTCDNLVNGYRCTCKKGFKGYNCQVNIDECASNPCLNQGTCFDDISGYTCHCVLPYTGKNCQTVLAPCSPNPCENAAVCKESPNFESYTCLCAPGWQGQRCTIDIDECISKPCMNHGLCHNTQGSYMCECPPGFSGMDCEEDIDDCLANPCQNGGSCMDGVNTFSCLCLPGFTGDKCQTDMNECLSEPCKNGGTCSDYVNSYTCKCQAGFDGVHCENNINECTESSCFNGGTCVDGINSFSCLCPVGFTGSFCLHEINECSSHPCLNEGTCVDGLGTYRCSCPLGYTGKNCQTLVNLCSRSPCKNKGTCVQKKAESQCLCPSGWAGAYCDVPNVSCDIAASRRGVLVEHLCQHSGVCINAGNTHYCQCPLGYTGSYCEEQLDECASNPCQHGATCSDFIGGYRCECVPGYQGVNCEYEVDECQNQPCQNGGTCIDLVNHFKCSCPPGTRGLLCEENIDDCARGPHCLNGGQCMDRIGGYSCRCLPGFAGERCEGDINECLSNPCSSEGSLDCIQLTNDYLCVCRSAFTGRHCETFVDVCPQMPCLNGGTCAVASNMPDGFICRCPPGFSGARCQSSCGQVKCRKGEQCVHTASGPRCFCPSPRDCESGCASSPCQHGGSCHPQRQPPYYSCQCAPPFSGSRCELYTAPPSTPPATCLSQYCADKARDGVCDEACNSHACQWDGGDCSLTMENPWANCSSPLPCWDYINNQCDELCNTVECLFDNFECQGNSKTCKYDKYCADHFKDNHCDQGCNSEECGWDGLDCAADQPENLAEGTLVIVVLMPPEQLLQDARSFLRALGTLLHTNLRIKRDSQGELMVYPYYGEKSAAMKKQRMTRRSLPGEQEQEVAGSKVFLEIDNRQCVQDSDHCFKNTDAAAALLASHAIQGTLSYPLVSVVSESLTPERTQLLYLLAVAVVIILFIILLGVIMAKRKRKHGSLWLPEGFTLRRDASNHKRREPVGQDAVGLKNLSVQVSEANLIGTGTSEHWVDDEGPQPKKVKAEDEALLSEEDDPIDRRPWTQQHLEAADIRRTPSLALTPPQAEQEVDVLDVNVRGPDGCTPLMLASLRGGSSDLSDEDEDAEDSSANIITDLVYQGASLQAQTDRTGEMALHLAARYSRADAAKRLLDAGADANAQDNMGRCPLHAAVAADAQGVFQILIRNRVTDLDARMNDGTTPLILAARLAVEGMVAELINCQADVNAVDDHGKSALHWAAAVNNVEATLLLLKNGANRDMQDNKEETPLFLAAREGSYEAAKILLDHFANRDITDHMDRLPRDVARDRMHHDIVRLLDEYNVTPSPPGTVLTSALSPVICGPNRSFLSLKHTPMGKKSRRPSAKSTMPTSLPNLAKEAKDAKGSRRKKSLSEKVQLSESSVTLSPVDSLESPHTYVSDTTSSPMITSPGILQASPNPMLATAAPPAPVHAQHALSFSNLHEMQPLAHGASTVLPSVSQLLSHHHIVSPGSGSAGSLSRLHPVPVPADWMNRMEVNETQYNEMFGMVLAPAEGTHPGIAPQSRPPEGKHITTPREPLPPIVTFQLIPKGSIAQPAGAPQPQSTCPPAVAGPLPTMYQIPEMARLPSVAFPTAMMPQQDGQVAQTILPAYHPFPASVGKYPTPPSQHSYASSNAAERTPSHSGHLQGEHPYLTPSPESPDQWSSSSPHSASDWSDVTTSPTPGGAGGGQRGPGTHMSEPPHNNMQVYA

In the case of `CCCCCCCCCC(O)C1C=CC2C(=O)N(c3ccccc3)C(=O)C2N1Nc1cc(OC)c(OC)c(OC)c1` (stereo not given), the composite z-score was -0.0386 in [1]; -0.666 in test [2]; 0.0166 in test [3]; 0.23 in test [4]; 0.45 in [5]; 0.856 in [6]. Also, the composite z-score in test [7] is 0.487; in test [9] it was 0.199; in test [10], -0.13. Moreover, the z-score in [8] is 0.393 (inactive).
On to `CCCC=C(CCC)[C@@H](NC(=O)c1cccs1)c1ccc(C(=O)OC)cc1`, for which the composite z-score was found to be 2.23 in test [1]; 0.392 in test [2]; 0.905 in [3]; 1.1 in [4]; 0.592 in [5]; 0.028 in test [6]. Also, the composite z-score was found to be 0.648 in test [7], 2.61 in test [9] and 1.39 in test [10]. In addition, the z-score in test [8] is 0.874 (inactive).
Turning to `CN(C)c1ccc(C(O)C2C=CC3C(=O)NC(=O)C3N2Nc2ccccn2)cc1` (stereo not given), the composite z-score in test [1] was -0.142; in [2], 1.55; in [3] it was -0.0982; in test [4], 0.68; in test [5], 1.5; in test [6], 1.15. For the same molecule, the composite z-score in test [7] was 1.41; in test [9], 0.995; in [10] it was -0.134. For the same molecule, the z-score in [8] was 2.15 (inactive).
`C=C[C@@H](OC)[C@H](OC(=O)Nc1ccc(OC)cc1)c1ccc(O)c(F)c1`: the composite z-score was -0.122 in [1]; 1.6 in test [2]; -0.142 in test [3]; -0.528 in test [4]; -1.25 in test [5]; 0.749 in [6]. Also, the figures for the composite z-score in test [7], in test [9] and in test [10] were 1.15, -0.39 and -0.0994, respectively. Besides, the z-score in [8] was 3.87 (inactive).
Turning to `CCOC(=O)C1=C[C@@H](C(C)(C)C)N(S(=O)(=O)c2ccc(C)cc2)[C@H]1c1cccc2ccccc12`, the composite z-score in test [1] is 0.0905; in test [2], -0.0282; in [3], -0.0724; in test [4], 0.0331; in test [5], 1.08; in test [6], 0.541. For the same molecule, the composite z-score in test [7] was 0.876; in test [9] it was 0.692; in test [10], -0.0296. Moreover, the z-score in test [8] is -4.42 (inactive).
Take `Cn1cccc1C(O)C1C=CC2C(=O)N(c3ccccc3)C(=O)C2N1Nc1ccccc1` (stereo not given): the composite z-score in [1] was -0.236; in [2], 0.401; in test [3], 0.137; in test [4], 0.925; in test [5], 1.71; in [6], 1.91. Besides, the composite z-score in test [7] is 1.17; in test [9], 0.706; in test [10], -0.136. Further, in test [8], the z-score is 0.687 (inactive).
Turning to `COc1ccc(CCNC(=O)[C@@H]2c3ccccc3C(=O)N(C3CCCCC3)[C@H]2c2ccc(CO)cc2)cc1`, the composite z-score in [1] came out at 0.0003; in test [2] it was 1.3; in test [3] it was 0.104; in [4], 0.329; in test [5] it was 0.785; in test [6] it was 1.05. The composite z-score is 1.24 in test [7], 0.246 in [9] and -0.0645 in [10]. Besides, the z-score in test [8] was -0.335 (inactive).
On to `CO[C@H]1O[C@H](CO)[C@@H](OC(=O)CCc2ccccc2)[C@@H]2OC(=O)[C@@H](Cc3ccccc3)C/C=C/C[C@H](Cc3ccccc3)C(=O)O[C@@H]12`, for which the composite z-score is -0.0519 in [1]; 0.595 in test [2]; -0.0962 in [3]; 0.242 in [4]; 0.185 in test [5]; 0.438 in test [6]. The values for the composite z-score in test [7], in [9] and in test [10] were 0.756, 0.671 and 0.0854, respectively. The z-score in [8] is 0.248 (inactive).
As to `COC(=O)C1=CC(CCCO)=CC(c2cccs2)N(Cc2cccc(OC(F)(F)F)c2)C=C1C(=O)OC` (stereo not given), the composite z-score in test [1] is -0.55; in [2], 0.203; in test [3], 0.11; in test [4], 0.583; in [5], 1.51; in test [6], 1.93. The composite z-score in test [7] was 1.2; in [9], 1.5; in test [10], 0.0053. In addition, the z-score in test [8] is 0.0099 (inactive).
Turning to `O=C(Cc1ccccc1)[C@H]1C2C=CCCC(c3ccccc3)=C2CN1Cc1ccccc1` (stereo not given in full), the composite z-score in test [1] was -0.138; in test [2] it was 1.24; in [3] it was -0.085; in test [4], 0.0623; in test [5], -0.0515; in [6], -0.473. Also, the composite z-score in test [7] is -0.122; in [9], -0.205; in [10] it was 0.0722. Also, the z-score in [8] is -1.2 (inactive).
As to `COC(=O)[C@@]1(Cc2ccc(F)cc2)[C@H]2c3cc(C(=O)N4CCCC4)n(CCc4c[nH]c5ccccc45)c3C[C@H]2CN1C(=O)c1ccccc1`, the composite z-score in test [1] was 0.484; in test [2], 0.246; in test [3], 0.0869; in test [4], 0.439; in [5] it was 1.62; in [6] it was 2.06. Further, the results for the composite z-score in test [7], in test [9] and in [10] were 1.22, 1.05 and 0.245, respectively. In addition, the z-score in test [8] is -2.21 (inactive).
